Source: PubChem (National Center for Advancing Translational Sciences (NCATS))
Shown are actives, neighbours in structure and some others; about 1.4% of the full set was active somewhere.
VACV mCherry inh: vaccinia inhibition (mCherry reporter); Potency, µM (titrated, usually from 36.5 µM), hits mostly inhibitors; Vaccinia virus mCherry reporter infection, fluorescence; 0.63% of 310,000 active; calls by dose curve; tested in A549 cells; also: nearly all actives have a fitted effect of over 35% in size
SARS PLP yeast: blocks SARS-CoV papain-like protease in a yeast assay; S. cerevisiae expressing SARS-CoV PLpro, growth rescue; Potency, µM (doses to about 32.9 µM), actives largely listed as activators; 0.19% of 330,000 active; calls by dose curve; also: nearly all actives have a fitted effect of over 55% in size
AmpC inh no detg: inhibitors of E. coli AmpC beta-lactamase without detergent. Potency, µM (highest dose often 57.1 µM), actives largely listed as inhibitors. P00811. AmpC nitrocefin hydrolysis, absorbance 480 nm, 0.0001% Triton. 0.52% of 330,000 active. AID 485341; also: nearly all actives have a fitted effect of over 20% in size
Target sequence (P00811 whole entry, looked up): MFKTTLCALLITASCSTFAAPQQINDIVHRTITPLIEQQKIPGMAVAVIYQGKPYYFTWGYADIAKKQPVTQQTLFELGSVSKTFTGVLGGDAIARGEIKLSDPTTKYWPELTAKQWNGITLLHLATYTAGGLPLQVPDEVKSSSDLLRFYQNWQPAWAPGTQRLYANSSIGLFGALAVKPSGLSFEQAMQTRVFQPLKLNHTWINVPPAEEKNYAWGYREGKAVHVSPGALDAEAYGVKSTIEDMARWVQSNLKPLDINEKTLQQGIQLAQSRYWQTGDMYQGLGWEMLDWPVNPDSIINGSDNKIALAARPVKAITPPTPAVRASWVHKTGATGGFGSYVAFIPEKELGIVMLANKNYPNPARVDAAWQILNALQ
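AmpC (5.3 nM in the dispensed reagent) in 20 mM phosphate pH 7.0 with 0.01% (detergent screen) or 0.0001% Triton X-100 was preincubated with compounds for 15 min at room temperature. Nitrocefin was then added from an 800 uM solution, and hydrolysis was followed at 480 nm.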
AmpC detergent: inhibitors of E. coli AmpC beta-lactamase with detergent. 0.041% of 370,000 active. P00811. AmpC hydrolysis of nitrocefin, absorbance 480 nm, 0.01% Triton. AID 485294. Potency, µM (doses to about 114 µM), hits mostly inhibitors; also: nearly all actives have a fitted effect of over 25% in size
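20 mM phosphate pH 7.0 + 0.01% (detergent screen) or 0.0001% Triton X-100; 5.3 nM AmpC reagent; cpd preinc 15 min RT; nitrocefin (800 uM stock) to start; A480 q20 s × 4 min; Activity was normalised to no-enzyme and no-compound control wells.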
AMA1-RON2 inh: disrupts binding of P. falciparum AMA1 to RON2 | AlphaScreen AMA1-biotinylated RON2 peptide binding | Potency, µM (series often up to 58.2 µM), most hits filed as inhibitors | 0.2% of 360,000 active | AID 720542; also: nearly all actives have a fitted effect of over 45% in size
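AMA1 (3D7) with his tag at 25 nM final met compounds first, then biotinylated RON2 peptide at 25 nM; detection used donor plus acceptor beads, 10 µg/mL apiece, read by AlphaScreen after 30 min at room temperature.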
VACV Venus inh: inhibitors of vaccinia virus (Venus reporter); 0.46% of 330,000 active; AID 720580; Vaccinia virus Venus reporter expression, fluorescence; Potency, µM (highest dose often 36.5 µM), most hits filed as inhibitors; calls by dose curve; tested in A549 cells; also: nearly all actives have a fitted effect of over 30% in size
Hits are given with their value; 0 = inactive; ? = inconclusive; - = not tested or not shown. Unless noted, calls follow the shape of the dose curve; as a rule, active = well fitted curve in the direction sought with a large enough effect; inconclusive = small, poorly fitted or top-dose-only effect, or another doubt; inactive = no such curve, though single readings can be large; an effect the other way counts as inactive or inconclusive.

SMILES	VACV mCherry inh	SARS PLP yeast	AmpC inh no detg	AmpC detergent	AMA1-RON2 inh	VACV Venus inh
Cn1ccc2c(N(Cc3ccccc3)Cc3ccccc3)cc3c(c21)C1CCC3O1 (stereo not drawn)	0	-	-	-	?	0
Cc1ccc2[nH]c3c(N4CCc5ccccc5C4)ncnc3c2c1	?	0	0	0	0	?
Cc1ccccc1C(=O)OC1OC(=O)C(Cl)=C1N1CCOCC1 (stereo not drawn)	0	0	2.8µM	4µM	0	0
CCCCCc1cc(=O)oc2c(C(CCN3CCCCC3)c3ccc4c(c3)OCO4)c(OC)cc(OC)c12 (stereo not drawn)	?	0	0	0	0	14µM
C(=Nc1cnc2ccccc2c1)c1ccnc2ccccc12	0	-	-	-	-	0
CCC(NC(=O)Nc1nnc(C(F)(F)F)s1)(C(F)(F)F)C(F)(F)F	3.5µM	0	0	0	0	2µM
CC(Sc1ncnc2sccc12)C(=O)Nc1ccc(S(N)(=O)=O)cc1 (stereo not drawn)	11.2µM	0	0	-	0	?
O=C(Nc1ccc(N2CCN(C(=O)c3ccccc3)CC2)c(Cl)c1)c1ccco1	0	0	0	0	0	?
Nc1c(Br)cc(/C=C/c2ccnc3ccccc23)cc1Br	0	-	-	-	-	0
COC(=O)C1[C@H]2SC(C)(C)C(C(=O)OC)N2C(=O)N1Cc1ccccc1 (stereo partly drawn)	0	-	-	-	-	0
CCN(CC)S(=O)(=O)c1ccc(C(=O)NCc2ccc3[nH]c4c(c3c2)CCCC4)cc1	0	0	25µM	0	0	0
O=[N+]([O-])c1ccc(S(=O)(=O)N2CCN(c3nc(-c4cccs4)nc4ccccc34)CC2)cc1	0	-	-	-	-	0
COc1ccc(C2CC(=O)Oc3c(C(CCN4CCCC(C)C4)c4ccc(N(C)C)cc4)c(OC)cc(OC)c32)cc1 (stereo not drawn)	?	0	0	0	18µM	0
Cc1ccc(S(=O)(=O)Nc2ccc3c(c2)C(=O)N([C@H](C)CO)C[C@H](C)[C@@H](CN(C)Cc2ccc(-c4ccccc4)cc2)O3)cc1	?	0	0	-	0	10µM
Cc1cccc(/C=N/NC(=O)c2ccc(NC(=O)c3ccc(F)cc3)cc2)n1	0	0	18µM	0	0	0
CCc1cccc(C)c1NC(=S)NCCc1c(C)[nH]c2ccc(C)cc12	18µM	0	0	0	0	?
Cc1ncc2c(c1CNS(=O)(=O)N(C)C)CCN(C(=O)/C=C/c1ccccc1)C2	0	-	-	-	-	0
COc1cc(C(=O)Oc2ccccc2/C=N/NC(=O)c2ccc(C)c(Cl)c2)cc(OC)c1OC	5µM	0	0	0	0	?
Cc1ccc2cc(CNC(C)c3cccc4ccccc34)c(N3CCC(O)CC3)nc2c1 (stereo not drawn)	0	-	-	-	-	0
COc1cccc(-c2nnc(NC(=O)CCS(=O)(=O)c3ccc(C)cc3)o2)c1	10µM	0	0	0	0	?
COc1ccc(C2CC(=O)Oc3c(C(CCN4CCCCC4)c4ccc(N(C)C)cc4)c(OC)cc(OC)c32)cc1 (stereo not drawn)	?	0	0	0	?	?
